Bioassay records deposited in PubChem by several laboratories.
The list is not random: actives were taken first. Their share in the collection is about 3.6%.
VHR inh abs = VHR1 phosphatase inhibitors, primary screen, biochemical, absorbance, uHTS. Dual specificity protein phosphatase 3 (Homo sapiens), P51452. recombinant VHR phosphatase, pNPP absorbance. inhibition, % at 13.3 µM. actives 0.52% (n = 290,000). AID 1654, 2009; in the data active = inhibition above about 50%
Target sequence (P51452 whole entry, looked up): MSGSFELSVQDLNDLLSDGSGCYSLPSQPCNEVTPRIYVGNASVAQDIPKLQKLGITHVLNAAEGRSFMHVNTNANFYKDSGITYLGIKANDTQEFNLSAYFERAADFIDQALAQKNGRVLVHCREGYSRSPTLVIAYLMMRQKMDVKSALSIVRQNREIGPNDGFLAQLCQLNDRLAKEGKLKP
Mtb hypoxia rep = PubChem AID 1159583; M. tuberculosis hypoxia-regulated fluorescent reporter, fluorescence; fluorescence inhibition, % (no concentration beside the values); actives 0.1% (n = 300,000); in the data active = fluorescence inhibition mostly above about 23%, no sharp cut-off; inactive = mostly below about 17%
FBA Mtb inh = Mtb FBA enzyme inhibitors, primary screen, biochemical, fluorescence, strain H37Rv. purified M. tuberculosis FBA, fluorescence read-out. actives 2.3% (n = 360,000). AID 588726, 2011. inhibition, % at 1 µM
Mtb bLac sens = beta-lactam sensitization of Mtb H37Rv, H37Rv | M. tuberculosis H37Rv growth with meropenem, percent inhibition | inhibition, % at 25 µM | actives 0.27% (n = 330,000) | AID 434955, 2010; call rule not given here;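 note: growth measured after seven days incubation then overnight dye step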
GDH-TPI counter-1 = GDH-TPI coupling enzyme inhibitors, primary screen, artefact control for M. tuberculosis FBA inhibitor project, biochemical, absorbance, full deck | GDH-TPI coupled enzyme counterscreen, NADH absorbance | inhibition, % at 4.8 µM | actives 1.2% (n = 360,000) | AID 588335, 2011; in the data active = inhibition above about 30%
Mtb FBA confirm = M. tuberculosis aldolase blockers, biochemical, fluorescence, strain H37Rv, confirmation; inhibition, % at 1 µM; shares compounds with FBA Mtb inh; actives 78% (n = 5,600); purified M. tuberculosis FBA, fluorescence read-out
GDH-TPI counter-2 = GDH-TPI coupling enzyme inhibitors, artefact control for M. tuberculosis FBA inhibitor project, biochemical, fluorescence, high throughput; shares compounds with FBA Mtb inh; GDH-TPI coupled enzyme counterscreen; inhibition, % at 1 µM; actives 81% (n = 5,600); AID 652141, 2013; in the data active = inhibition above about 10%
Of the large screens only hits and unclear results are named; the others gave an inactive call (follow-up assays come after a bar, where shown). Cut-off read from the data, not from the text of the source, unless noted: active = inhibition above about 27%; inactive = the rest.

Cc1coc2c1c(C)cc1oc(=O)c(CC(=O)NCC(=O)NCC(=O)O)c(C)c12	FBA Mtb inh 93 | Mtb FBA confirm active | GDH-TPI counter-2 active
CC1=CC=CC2=NC(=O)CC(C)(C(=O)O)N12 (stereo not given)	FBA Mtb inh 103 | Mtb FBA confirm inactive | GDH-TPI counter-2 14
Cc1nnc2sc(-c3ccc(-c4ccc(Cl)c(C(F)(F)F)c4)o3)nn12	FBA Mtb inh 76 | Mtb FBA confirm 130 | GDH-TPI counter-2 115
COc1cc(C=NNC(=O)c2c(C)nnn2-c2nonc2N)ccc1O	none (no result: VHR inh abs, FBA Mtb inh, Mtb bLac sens, GDH-TPI counter-1)
CC1=C(C#N)C(c2cccnc2)C2=C(CC(C)(C)CC2=O)N1 (stereo not given)	none
COc1ccc(-c2cc(C(=O)N3CCN(c4ccccc4)CC3)c3ccccc3n2)cc1	FBA Mtb inh 30.1 | Mtb FBA confirm inactive | GDH-TPI counter-2 inactive
COc1ccc2oc(=O)cc(C)c2c1	none (no result: Mtb hypoxia rep)
CC(C)n1cc(C(=O)N(CC(=O)NC2CCCC2)Cc2ccccc2)cn1	none
CC1COC(=O)C(CC(=O)OC(C)(C)C)CC=CCC(CC(=O)N(CCO)Cc2ccccc2)C(=O)N1 (stereo not given)	none (no result: VHR inh abs, FBA Mtb inh, Mtb bLac sens, GDH-TPI counter-1)
O=C1C2C(c3ccc(Cl)cc3)N3C(=O)N(c4cccc(F)c4)C(=O)[C@@]3(Cc3ccccc3)C2C(=O)N1C1CCCCC1 (stereo not given in full)	none (no result: VHR inh abs, FBA Mtb inh, Mtb bLac sens, GDH-TPI counter-1)
NC(=O)C1(NC(=O)C2CC3(CC(c4cccc(NC(=O)c5cc([N+](=O)[O-])cc([N+](=O)[O-])c5)c4)=NO3)CN2C(=O)c2ccccc2)CC1 (stereo not given)	none (no result: VHR inh abs, FBA Mtb inh, Mtb bLac sens, GDH-TPI counter-1)
CC(C)Cn1cc(C(=O)NCc2cccs2)c2c3ccccc3n(C)c2c1=O	FBA Mtb inh 34 | Mtb FBA confirm 192 | GDH-TPI counter-2 144
O=C(NN=Cc1cc(Br)cs1)C(O)c1ccccc1 (stereo not given)	none (no result: VHR inh abs, FBA Mtb inh, Mtb bLac sens, GDH-TPI counter-1)
Cc1cc(C)c2c(N)c(C(=O)NN3CC(=O)N(c4ccccc4F)CC3=O)sc2n1	FBA Mtb inh 62 | Mtb FBA confirm 104 | GDH-TPI counter-2 87
Cc1ccccc1COC(=O)c1nn(-c2ccccc2)nc1N	FBA Mtb inh 97 | Mtb FBA confirm 79 | GDH-TPI counter-2 67
Clc1ccc(-c2cnn3c(-c4ccncc4)ccnc23)cc1	none
O=C1CCCC(=NNC(=O)COc2ccc(Cl)cc2)C1	none (no result: VHR inh abs, FBA Mtb inh, Mtb bLac sens, GDH-TPI counter-1)
Fc1ccc(Cn2cc(C(=S)N3CCOCC3)c3ccccc32)cc1	none
CC(C)c1nc(C(N)=O)c2[nH]c(=O)n(-c3ccc(F)cc3)c2n1	FBA Mtb inh 32 | Mtb FBA confirm active | GDH-TPI counter-2 active
[N-]=[N+]=NC1CC(n2ccc(=O)[nH]c2=O)OC1CO (stereo not given)	none (no result: VHR inh abs, FBA Mtb inh, Mtb bLac sens, GDH-TPI counter-1)
CCOC(=O)c1sc(/N=C/N(C)C)c(C(=O)OCC)c1C	none (no result: Mtb hypoxia rep)
CCOc1ccc2cc(C(=O)NCc3ccccc3)c(=N)oc2c1	FBA Mtb inh 41 | Mtb FBA confirm 53 | GDH-TPI counter-2 35
CSc1ccc(/C=C/C(=O)OCC(=O)N2CCCCCC2)cc1	FBA Mtb inh 81.1, GDH-TPI counter-1 43.0 (no result: VHR inh abs) | Mtb FBA confirm active | GDH-TPI counter-2 active
Nc1ccccc1NC(=O)c1ccccc1N	FBA Mtb inh 61.4 | Mtb FBA confirm 100.7 | GDH-TPI counter-2 87.1
COc1cccc(NC(=O)CSc2nc3c(sc4ccccc43)c(=O)n2CCN(C)C)c1	FBA Mtb inh 47 | Mtb FBA confirm inactive | GDH-TPI counter-2 inactive
O=C(NCc1ccccc1CN1CCOCC1)c1ccc(-n2cccn2)cc1	none (no result: VHR inh abs)
Cc1cc(=O)oc2c(C)c(OCC(=O)NCc3ccccn3)ccc12	none
CCCCN(C)Cc1c(C)[nH]c2ccc(OCC)cc2c1=O	FBA Mtb inh 35 | Mtb FBA confirm inactive | GDH-TPI counter-2 inactive
COCCCNC(=O)/C(C#N)=C/c1c(N2CCN(c3ccccc3)CC2)nc2ccccn2c1=O	FBA Mtb inh 91 | Mtb FBA confirm 112 | GDH-TPI counter-2 121
O=C(NCc1ccco1)C1CCN(c2ccc(N3CCOCC3)nn2)CC1	FBA Mtb inh 27.2 | Mtb FBA confirm inactive | GDH-TPI counter-2 inactive
COc1ccc(OC)c(C=NNC(=O)c2cc3c(OC)cc(OC)cc3[nH]2)c1	none (no result: VHR inh abs, FBA Mtb inh, Mtb bLac sens, GDH-TPI counter-1)
O=C1CCCC(=NNC(=O)c2ccc(COc3cccc4cccnc34)cc2)C1	none (no result: VHR inh abs, FBA Mtb inh, Mtb bLac sens, GDH-TPI counter-1)
